Assay results published in PubChem BioAssay (NCI).
The panel holds about 79,000 compounds, 15% with a hit somewhere; the sample as a whole holds those more often. Activity calls are given as the source filed them. Rule as the data show it: active = growth inhibition above about 70%; inactive = the rest.

Tests used:
[1] = NCI Yeast Anticancer Drug Screen. Data for the rad50 strain (AID 155);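 also: 0% = growth of vehicle-only cultures of the same strain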; conditions: S. cerevisiae rad50 strain growth inhibition; at 50.0 µM; stronger effect = higher value
Outline: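 Growth of the mutant yeast was measured after compound exposure and referenced to vehicle-treated cultures.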

[2] = NCI Yeast Anticancer Drug Screen. Data for the mec2-1 strain (AID 157); conditions: S. cerevisiae mec2-1 strain, at 50.0 µM, stronger effect = higher value
Outline: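 Using mec2-1 yeast: add compound, measure growth, express inhibition versus vehicle-treated cultures.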

[3] = NCI Yeast Anticancer Drug Screen. Data for the cln2 rad14 strain (AID 165);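 also: 0% = growth equal to vehicle treated cultures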; conditions: S. cerevisiae cln2 rad14 strain, at 50.0 µM, stronger effect = higher value
Outline: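 Yeast strain cln2 rad14, bearing defects in cell cycle control and DNA repair, serves as the test system; values reflect growth inhibition compared with vehicle.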

[4] = NCI Yeast Anticancer Drug Screen. Data for the bub3 strain (AID 167); conditions: S. cerevisiae bub3 mutant strain, at 50.0 µM, stronger effect = higher value
Outline: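 Whole-cell yeast assay. The mutant strain was incubated with compounds, and growth inhibition was determined by comparison with vehicle-treated cells.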

[5] = NCI Yeast Anticancer Drug Screen. Data for the mlh1 rad18 strain (AID 175); conditions: S. cerevisiae mlh1 rad18 strain growth inhibition; at 50.0 µM; stronger effect = higher value
Outline: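 Steps: expose repair-defective yeast to compound; measure growth; express inhibition against vehicle-treated controls.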

[6] = NCI Yeast Anticancer Drug Screen. Data for the sgs1 mgt1 strain (AID 161);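 also: 0% = growth of cultures given vehicle only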; conditions: S. cerevisiae sgs1 mgt1 strain, at 50.0 µM, stronger effect = higher value
Outline: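 Compounds are added to genetically altered yeast, and growth is compared with cultures given vehicle alone to give percent inhibition.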

Measured: growth inhibition

CN(Cc1ccccc1)C(=O)c1ccc(C(=O)N(C)Cc2ccccc2)cc1
inactive: [1] 1.75% | [2] -1.65% | [3] -3.95% | [4] 35.1% | [5] 40.2%

CC(=O)c1cc2ccccc2o1
inactive: [1] 17.6% | [2] 1.4% | [3] 0.05% | [4] -6.7% | [5] 4.6%

Cc1cc(Cl)ccc1OC(=O)NC1CCCCC1
inactive: [1] -2.5% | [2] 24.4% | [3] -13.5% | [4] 30.4% | [5] 30.4%

CC1=CC(=O)N(n2c(-c3ccccc3)n[nH]c2=O)C1=O
inactive: [1] -26.9% | [2] -12.9% | [3] 7.95% | [4] -13.2% | [5] 5.3%

O=C1CCCCCCCCCCC1Cc1cc(O)c(CC2CCCCCCCCCCC2=O)cc1O (centres undefined)
inactive: [1] -1.2% | [2] 3% | [3] -12.9% | [4] -5.8% | [5] -12.8%

COC(=O)CCS/C=C/C(=O)O
inactive: [1] 11.1% | [2] -8.6% | [3] -34.4% | [4] 4.25% | [5] 4.35%

Cc1cc(=O)n2c(n1)sc1ccc3ccccc3c12
inactive: [1] 12% | [2] -11.8% | [3] 12.8% | [4] -12.8% | [5] 33.9%

COC(=O)C(N)Cc1ccc(OCc2ccccc2)cc1 (centres undefined)
inactive: [1] -0.8% | [2] 5.2% | [3] -4.25% | [4] 24.4% | [5] -5.35%

COC(=O)C(C(=O)C(=O)Nc1c(Cl)cc([N+](=O)[O-])cc1Cl)c1nc2cc(C)c(C)cc2[nH]c1=O (centres undefined)
inactive: [1] 16.6% | [2] 3.1% | [3] 14.3% | [4] -4.85% | [5] -9.75%

OCCCCCCO
inactive: [1] -2.55% | [2] -15.6% | [3] -16.7% | [4] 4.3% | [5] 12.3%

COc1ccccc1C1CCCCC1SCC(=O)O (centres undefined)
inactive: [1] 19.4% | [2] 11.7% | [3] 9.35% | [4] 6.75% | [5] -18.4%

ClC1(c2ccccc2)c2ccccc2C(Cl)(c2ccccc2)c2ccccc21 (centres undefined)
inactive: [1] 17.9% | [2] 0.1% | [3] -3.8% | [4] 12.2% | [5] 27.9%

NCCCOCCN1CCN(c2ccccc2)CC1
inactive: [1] -0.75% | [2] -27.2% | [3] -39.5% | [4] 2.95% | [5] 7.25%

COC(=O)c1ccc(OC(=O)Nc2ccc(Br)cc2)cc1
inactive: [1] 11.3% | [2] 26.4% | [3] -4.2% | [4] 37.2% | [5] 19.9%

COc1ccc(COC(=O)NNC(=O)C2CSC(c3ccccc3)N2C(C)=O)cc1 (centres undefined)
inactive: [1] -23.4% | [2] 6.75% | [3] 3.4% | [4] -8.9% | [5] -10.3%

CC(=O)c1cccc2cc(CC(=O)c3ccccc3)c(=O)oc12
inactive: [1] 12.2% | [2] 5.6% | [3] -33.1% | [4] 11.1% | [5] 1.35%

C[n+]1c(C2(O)CCCCCCCCCCC2)sc2ccccc21
inactive: [1] 3.8% | [2] 10.1% | [3] -11.3% | [4] 1.4% | [5] 34.4%

CC(=O)NNc1ncc(C(=O)/C=C/c2ccccc2C)s1
inactive: [1] 31.1% | [2] 16.1% | [3] 29.1% | [4] 22.3% | [5] 36.6%

CC(C)/C=C(/CC(C)C)C(CCC(=O)Nc1ccccc1)C(=O)Nc1ccccc1 (centres undefined)
inactive: [1] 7.9% | [2] 27.7% | [3] 10% | [4] 1.8% | [5] 35.2%

c1ccc(N/N=C2/CSCc3ccccc32)cc1
active: [1] 93.2% | [3] 74.2% | [4] 80.8% | [5] 94.4%
inactive: [2] 68.8%

O=C(c1cc2ccccc2s1)c1ccccc1Cc1cccc2ccccc12
inactive: [1] 33.8% | [2] 7.25% | [3] 21.2% | [4] 5.45% | [5] -0.75%

COc1ccc(C(CC(=O)c2ccccc2)C(=O)c2ccc3c(c2)OCO3)cc1 (centres undefined)
inactive: [1] -40% | [2] -50.5% | [3] -12.7% | [4] -0.3% | [5] -31.6%

CC(C)(C)C1CCC(=NO)CC1 (centres undefined)
inactive: [1] 23.1% | [2] 16.1% | [3] 18.3% | [4] 14.3% | [5] 23.8%

CN/N=C(\C(=O)Nc1ccc([N+](=O)[O-])cc1[N+](=O)[O-])C1NC(=O)NC1=O (centres undefined)
inactive: [1] 23.8% | [2] 20.1% | [6] 1.95% | [5] -10.9%

COCCCNC1=C(C#N)C(=O)NC(c2cccs2)S1 (centres undefined)
inactive: [1] 2% | [2] 0.15% | [3] 1.25% | [4] 5.3% | [5] -34.8%

Cc1c(C(=O)CC2OC(=O)C(Cl)=C2Cl)c2ccccc2n1C(=O)Nc1ccc(Cl)cc1 (centres undefined)
inactive: [1] 15.8% | [2] -6.75% | [3] -32.4% | [4] 5.05% | [5] 5.3%

CC[N+](C)(CC)CC(O)C[N+]1(C)CC2CCCCC2C1 (centres undefined)
inactive: [1] 13.1% | [2] -1.7% | [3] -10.2% | [4] -4.65% | [5] 4.1%

O=[N+]([O-])C1CCC(N=Nc2c(O)ccc3ccccc23)CC1 (centres undefined)
inactive: [1] -9.95% | [2] 3.6% | [3] -27% | [4] -50.6% | [5] -0.6%

CC1(C)CC(=O)C(/C=N/C(N)=S)=C(O)C1
inactive: [1] -20.3% | [2] -52.1% | [3] 6.2% | [4] -0.85% | [5] -31.6%

[Cl][Pt+2][Cl].[NH-]c1ccc(CC(=O)O)cc1[NH-]
inactive: [1] 48.4% | [2] 7.1% | [3] 39.8% | [4] -11.1% | [5] -4.2%

O=C(c1ccncc1)n1nc(-c2ccccc2)c(N=Nc2ccccc2[N+](=O)[O-])c1-c1ccccc1
inactive: [1] -1.75% | [2] -16.8% | [3] 1.65% | [4] 30.3% | [5] 1%

CCOC(=O)/C(C)=C(/O)C(=O)OCC
inactive: [1] -45.2% | [2] -56.3% | [3] -7.05% | [4] -40.2% | [5] -27.9%

COc1ccc(CCn2cnn3c(=O)c4ccccc4nc3c2=O)cc1OC
inactive: [1] -24% | [2] -29.9% | [3] -0.8% | [4] -17.4% | [5] -20.9%

CCCCCCCCCCCCCCCCCCNC(=O)NCc1ccncc1
inactive: [1] -13.3% | [2] 1.8% | [3] -4.3% | [4] -0.35% | [5] 9.3%

O=C(O)C#Cc1ccccc1[N+](=O)[O-]
inactive: [1] 21.1% | [2] 25.1% | [3] -15.4% | [4] 14.9% | [5] 9.35%

CCOC(=O)N1C(c2ccccc2)N(c2ccccc2)C(c2ccccc2)N1C(=O)OCC (centres undefined)
inactive: [1] 4.7% | [2] 4.65% | [3] 3.3% | [4] -15.6% | [5] 14.8%

NC(=O)c1ccc(Cl)c([N+](=O)[O-])c1
inactive: [1] 8.2% | [6] -7.3% | [3] 6.45% | [4] -31.3% | [5] 2.15%

O=C(NCN1CCOCC1)Nc1ccccc1
inactive: [1] 8% | [6] -1.65% | [3] -24.2% | [4] -6.55% | [5] 2.05%

CCC1(C#N)N=C(c2ccccc2)c2ccccc2N1C(=O)Oc1ccccc1 (centres undefined)
inactive: [1] 3.65% | [6] -9.7% | [3] -15.7% | [4] 11.1% | [5] 19.6%
